# Results filed as inconclusive are left out. Entries that show only a call come without a potency. Calls of active or inactive are those of the source. Calls follow the shape of the dose curve; as a rule, active = well fitted cell-killing curve with a large enough effect; inconclusive = small, poorly fitted or top-dose-only effect, or effect the other way; inactive = flat fitted curve, though single readings scatter.
# Experiment: Compound cytotoxicity measured by an ATP content assay as a counter-screen for lead compounds in human astrocytoma cell line (SNB-19)
# Outline: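 SNB-19 cells, 250 per well, were treated with compounds for 6, 24 or 72 h after overnight seeding. The ATP detection reagent was added 1:1 and luminescence read after 10 min at room temperature, with the signal converted to percent inhibition of viability.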
row,SMILES,Potency
1,C[C@@H]1CCN(C(=O)CC#N)C[C@H]1N(C)c1ncnc2[nH]ccc12,inactive
2,CN1CC(=O)N2C(Cc3c([nH]c4ccccc34)[C@H]2c2ccc3c(c2)OCO3)C1=O (stereo partly specified),inactive
3,Nc1ccc(O)c(C(=O)O)c1,inactive
4,COc1cccc2c1C(=O)c1c(O)c3c(c(O)c1C2=O)C[C@@](O)(C(=O)CO)C[C@@H]3O[C@H]1C[C@H](N)[C@H](O[C@@H]2CCCCO2)[C@H](C)O1,inactive
5,Cc1cccc(C#Cc2ccccc2)n1,24.5 µM (active)
6,CN(C)c1ccc2cc(C(=O)N[C@@H](CCCN=C(N)CCl)C(=O)NCc3ccccc3)ccc2c1,inactive
7,NC1CCC(Nc2nc(Nc3ccc(C(=O)N4CCCCC4)cc3)c3ncn(-c4cccc(F)c4)c3n2)CC1 (stereo unspecified),inactive
8,O=C1c2ccccc2C(=O)c2c(NCCc3ccc(O)cc3)ccc(NCCc3ccc(O)cc3)c21,inactive
9,Oc1cc(O)cc(/C=C/c2ccc(O)c(O)c2)c1,24.5 µM (active)
10,COc1ccc(C=CC(=O)Nc2ccccc2C(=O)O)cc1OC,inactive
11,Nc1cc(C(F)(F)F)ccc1S,inactive
12,CCCC(=O)OC[C@@H](OC(=O)CCC)[C@@H](OC(=O)CCC)[C@H](Cn1c2nc(=O)[nH]c(=O)c-2nc2cc(C)c(C)cc21)OC(=O)CCC,inactive
13,COc1ccc2nc(NC(=O)Nc3ccccc3)sc2c1,19.5 µM (active)
14,O=c1[nH]nc(Sc2ncc([N+](=O)[O-])s2)n1-c1ccc2c(c1)OCCO2,4.89 µM (active)
15,O=c1cc(-c2ccccc2)oc2cc(O)c(O)c(O)c12,inactive
16,Oc1ccc(/C=C/c2cc(O)cc(O)c2)cc1,24.5 µM (active)
17,O=C(O)[C@H](CC(=O)N1C[C@@H]2CCCC[C@H]2C1)Cc1ccccc1,inactive
18,O=C1c2ccccc2-[n+]2ccc3c([nH]c4ccccc43)c21,4.35 µM (active)
19,Clc1ccccc1-c1nc(-c2ccncc2)no1,inactive
20,c1ccc(CCNc2nc(-c3ccccc3)cs2)cc1,inactive
21,CC1(C)OC2=C(C(=O)c3ccccc3C2=O)[C@H](NCc2ccccc2)[C@H]1O,8.91 µM (active)

# Reference: PubChem BioAssay AID1224862 (National Center for Advancing Translational Sciences (NCATS), 2016)
